Measured values: PubChem BioAssay (NCATS)
Inconclusive results are not listed. Unless noted, calls come from the whole dose curve; as a rule, active = well fitted curve in either direction with a large enough effect (not every such curve was filed as active); inconclusive = small, poorly fitted or top-dose-only effect, or another doubt; inactive = flat fitted curve, though single readings scatter.

Tests used:
[1] = AP1 Signaling Pathway (AID 357); conditions: ME-180 AP-1-bla reporter, EGF-induced, beta-lactamase ratio, 5 h; at 17.2 µM (top of the series) unless noted; note: % is set by controls: 0 for no effect and ±100 for the full control effect
Outline: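 AP-1-bla ME-180 cells with beta-lactamase reporter under AP-1 response element, stimulated with EC50 EGF; compounds titrated, 5 hours at 37 degrees Celsius. CCF4 read at 460/530 nm ratio; positive and negative modulators judged by AC50.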

[2] = NFAT Signaling Pathway (AID 444); conditions: Jurkat NFAT-bla M1, carbachol, beta-lactamase ratio, 5 h; at 17.2 µM (top of the series) unless noted;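 note: carbachol stimulus at about its EC50 of 1 µM final; % is set by controls: 0 for no effect and ±100 for the full control effect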
Outline: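 Read-out: CCF4 FRET ratio (460 nm/530 nm) after 1 h RT dye loading, used for %activity and AC50 from titration series. Cells: Jurkat NFAT-β-lactamase/M1 line, treated with compound plus 1 uM carbachol for 5 h, 37 °C.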

[3] = Stat Signaling Pathway (AID 446); conditions: ME-180 SIE beta-lactamase reporter, IL-6 stimulated, 5 h; at 17.2 µM (top of the series) unless noted;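 note: ME-180 cervical cancer cells given 40 pM IL-6 alongside compound; SIE-controlled beta-lactamase reporter measured as 460/530 nm FRET emission ratio; % is set by controls: 0 for no effect and ±100 for the full control effect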
Outline: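 Reporter line: ME-180 cervical carcinoma, SIE-beta-lactamase. Treatment: compound with 40 pM IL-6, 5 hrs, 37 C, in low-serum OPTI-MEM with 10 mM HEPES pH 7.3. Detection: 460/530 nm fluorescence.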

[4] = molecular target: Glucocorticoid receptor (Homo sapiens) (UniProt P04150); assay: GR-GFP Redistribution (AID 450;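 active = compounds whose dose series gives a full or clear partial fitted curve of increased nuclear translocation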; note: potency is the fitted concentration of half-maximal effect); conditions: U2OS GR-GFP nuclear translocation, laser cytometry, 2 h; series mostly up to 20.6 µM
Glucocorticoid receptor (Homo sapiens), sequence (P04150 whole entry, looked up): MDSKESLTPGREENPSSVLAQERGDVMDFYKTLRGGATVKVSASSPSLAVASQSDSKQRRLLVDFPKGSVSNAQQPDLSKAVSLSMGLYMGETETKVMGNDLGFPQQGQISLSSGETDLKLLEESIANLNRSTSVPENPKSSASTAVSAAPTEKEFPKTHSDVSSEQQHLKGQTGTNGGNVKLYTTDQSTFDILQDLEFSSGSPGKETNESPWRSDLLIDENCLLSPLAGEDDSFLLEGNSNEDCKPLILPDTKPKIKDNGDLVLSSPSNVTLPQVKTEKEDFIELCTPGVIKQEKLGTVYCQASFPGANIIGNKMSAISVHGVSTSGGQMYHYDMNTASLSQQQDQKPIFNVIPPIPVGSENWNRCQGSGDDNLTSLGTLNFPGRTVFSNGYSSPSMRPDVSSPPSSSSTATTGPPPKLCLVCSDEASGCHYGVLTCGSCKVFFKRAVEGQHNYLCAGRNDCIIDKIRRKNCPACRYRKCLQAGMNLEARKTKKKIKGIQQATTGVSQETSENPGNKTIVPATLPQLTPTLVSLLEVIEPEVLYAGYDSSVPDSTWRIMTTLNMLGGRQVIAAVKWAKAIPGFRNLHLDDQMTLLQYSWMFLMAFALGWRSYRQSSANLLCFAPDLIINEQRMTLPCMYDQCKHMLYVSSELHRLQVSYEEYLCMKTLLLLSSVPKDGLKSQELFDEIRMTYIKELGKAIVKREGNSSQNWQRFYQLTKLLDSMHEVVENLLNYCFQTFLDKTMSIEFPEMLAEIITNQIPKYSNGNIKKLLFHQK

COc1cc(C2Nc3cccc4cccc(c34)N2)cc(OC)c1OC(C)=O
inactive: activity change, negative = inhibition [1] 19.9% | activity change, negative = inhibition [2] 3.51% | activity, negative = inhibition [3] 9.71% | Potency [4] > 20.6 µM

C[C@]12CC[C@@H]3c4ccc(O[C@@H]5O[C@H](C(=O)O)[C@@H](O)[C@H](O)[C@H]5O)cc4CC[C@H]3[C@@H]1C[C@@H](O)[C@@H]2O
inactive: activity change, negative = inhibition [1] 4.45% | activity change, negative = inhibition [2] -30% | activity, negative = inhibition [3] 11.5% | Potency [4] > 20.6 µM

CC1CN(C2CCN(S(=O)(=O)c3ccccc3)CC2)CC(C)O1 (centres undefined)
inactive: activity change, negative = inhibition [1] 2.07% | activity change, negative = inhibition [2] -20.4% | activity, negative = inhibition [3] 2.46% | Potency [4] > 20.6 µM

COc1ccc2[nH]c(C)c(C(=O)CN3CCc4cc(OC)c(OC)cc4C3)c2c1
inactive: activity change, negative = inhibition [1] -11.9% | activity change, negative = inhibition [2] 1.37% | activity, negative = inhibition [3] 4.19% | Potency [4] > 20.6 µM

COC(=O)CSc1nc(N)c2c3c(sc2n1)CCCC3
inactive: activity change, negative = inhibition [1] -0.00134% | activity change, negative = inhibition [2] -7.55% | activity, negative = inhibition [3] 29.8% | Potency [4] > 20.6 µM

COc1ccc(C(CC(=O)O)NC(=O)OC(C)(C)C)cc1 (centres undefined)
inactive: activity change, negative = inhibition [1] 12.1% | activity change, negative = inhibition [2] -0.371% | activity, negative = inhibition [3] 3.55% | Potency [4] > 20.6 µM

CCOc1ccc(NC(=O)CSC2=C(C#N)C(c3ccc4c(c3)OCO4)CC(=O)N2)cc1 (centres undefined)
inactive: activity change, negative = inhibition [1] -17.2% | activity change, negative = inhibition [2] -5.95% | activity, negative = inhibition [3] -3.62% | Potency [4] > 20.6 µM

CCOC(=O)Oc1ccc2c(c1)C(C)=CC(C)(C)N2C(=O)OCC
inactive: activity change, negative = inhibition [1] 4.5% | activity change, negative = inhibition [2] -5.18% | activity, negative = inhibition [3] 4.48% | Potency [4] > 20.6 µM

O=C(O)c1c[nH]c2ccc(S(=O)(=O)N3CCOCC3)cc12
inactive: activity change, negative = inhibition [1] 13.4% | activity change, negative = inhibition [2] -7.03% | activity, negative = inhibition [3] 6.65% | Potency [4] > 20.6 µM

COc1ccccc1N1CCN(C(=O)c2c(C)cc(=O)oc2C)CC1
inactive: activity change, negative = inhibition [1] 10.3% | activity change, negative = inhibition [2] -1.71% | activity, negative = inhibition [3] 6.24% | Potency [4] > 20.6 µM

Cc1cc(C)n(C(=O)CNC(=O)c2cccs2)n1
inactive: activity change, negative = inhibition [1] 10.9% | activity change, negative = inhibition [2] 3.15% | activity, negative = inhibition [3] 4.05% | Potency [4] > 20.6 µM

C/C(=N\O)C(=O)NCCCn1ccnc1
inactive: activity change, negative = inhibition [1] 16.3% | activity change, negative = inhibition [2] 1.22% | activity, negative = inhibition [3] 16.8% | Potency [4] > 20.6 µM

Clc1nc(-c2n[nH]nc2Cl)n[nH]1
inactive: activity change, negative = inhibition [1] 14.2% | activity change, negative = inhibition [2] -2.11% | activity, negative = inhibition [3] 5.38% | Potency [4] > 20.6 µM

Cc1ccc(-c2nn(C)c(=O)c3ccccc23)cc1CNC(=O)CSc1nc2ccccc2o1
inactive: activity change, negative = inhibition [1] -10.6% | activity change, negative = inhibition [2] -12.2% | activity, negative = inhibition [3] -16.9% | Potency [4] > 20.6 µM

N#Cc1nc(COc2ccccc2F)oc1NCCCn1ccnc1
inactive: activity change, negative = inhibition [1] -26.4% | activity change, negative = inhibition [2] -21.7% | activity, negative = inhibition [3] 5.2% | Potency [4] > 20.6 µM

O=C1c2ccccc2C(=O)N1c1ncccn1
inactive: activity change, negative = inhibition [1] 6.61% | activity change, negative = inhibition [2] -3.61% | activity, negative = inhibition [3] 9.87% | Potency [4] > 20.6 µM

CCOC(=O)NC(O)C(=O)c1cccs1 (centres undefined)
inactive: activity change, negative = inhibition [1] 11.6% | activity change, negative = inhibition [2] -1.46% | activity, negative = inhibition [3] 3.85% | Potency [4] > 20.6 µM

CCC1SC2=NC(C)=C(C(=O)OCCOC)C(c3ccc(C(=O)OC)cc3)N2C1=O (centres undefined)
inactive: activity change, negative = inhibition [1] 17.5% | activity change, negative = inhibition [2] 6.06% | activity, negative = inhibition [3] -2.24% | Potency [4] > 20.6 µM

CCOC(=O)CSc1nc(C)c(C(C)=O)cc1C#N
inactive: activity change, negative = inhibition [1] 8.73% | activity change, negative = inhibition [2] -3.61% | activity, negative = inhibition [3] 6.11% | Potency [4] > 20.6 µM

C=CCOC(=O)C1=C(C)OC(N)=C(C#N)C1c1ccoc1 (centres undefined)
inactive: activity change, negative = inhibition [1] 21.2% | activity change, negative = inhibition [2] -14.1% | activity, negative = inhibition [3] -0.879% | Potency [4] > 20.6 µM

NC(=O)C1CCN(C2OC(=O)c3ccccc32)CC1 (centres undefined)
inactive: activity change, negative = inhibition [1] 2.97% | activity change, negative = inhibition [2] 1.22% | activity, negative = inhibition [3] 10.3% | Potency [4] > 20.6 µM

CCN(CC)CCN1C(=O)C(=O)/C(=C(/O)c2ccc(OC)cc2)C1c1ccco1 (centres undefined)
inactive: activity change, negative = inhibition [1] -1.18% | activity change, negative = inhibition [2] -15.2% | activity, negative = inhibition [3] 3.92% | Potency [4] > 20.6 µM

CC(=O)N/C(=N/c1nc(C)cc(C)n1)Nc1ccc(NC(C)=O)cc1
inactive: activity change, negative = inhibition [1] -2.08% | activity change, negative = inhibition [2] -3.91% | activity, negative = inhibition [3] -1.02% | Potency [4] > 20.6 µM

N/C(CCN1CCOCC1)=N/O
inactive: activity change, negative = inhibition [1] 18.7% | activity change, negative = inhibition [2] 2.54% | activity, negative = inhibition [3] -0.113% | Potency [4] > 20.6 µM

COC(=O)c1ccccc1OCc1cccc(C)n1
inactive: activity change, negative = inhibition [1] -1.62% | activity change, negative = inhibition [2] -4.22% | activity, negative = inhibition [3] -5.73% | Potency [4] > 20.6 µM

O=C(c1coc(=O)c(Br)c1)N1CCOCC1
inactive: activity change, negative = inhibition [1] 6.25% | activity change, negative = inhibition [2] 21.3% | activity, negative = inhibition [3] 1.69% | Potency [4] > 20.6 µM

CCOC(=O)C1/C(=N\O)CC(C)(O)C(C(=O)OCC)C1c1ccc(N(C)C)cc1 (centres undefined)
inactive: activity change, negative = inhibition [1] 6.52% | activity change, negative = inhibition [2] 2.58% | activity, negative = inhibition [3] -4.68% | Potency [4] > 20.6 µM

N#CCCSc1nc(N2CCOCC2)c2c(c1C#N)CCCC2
inactive: activity change, negative = inhibition [1] -2.29% | activity change, negative = inhibition [2] 13.2% | activity, negative = inhibition [3] -12.4% | Potency [4] > 20.6 µM

Cc1cc2c(C)nc(Cc3ccccc3)nc2o1
inactive: activity change, negative = inhibition [1] -3.87% | activity change, negative = inhibition [2] -3.38% | activity, negative = inhibition [3] 5.35% | Potency [4] > 20.6 µM

COc1ccc(OC)c(C2/C(=C(/O)c3ccc(C)cc3)C(=O)C(=O)N2Cc2ccco2)c1 (centres undefined)
inactive: activity change, negative = inhibition [1] -0.882% | activity change, negative = inhibition [2] -17.7% | activity, negative = inhibition [3] -18.2% | Potency [4] > 20.6 µM

CCc1ccc(NC(=O)CSC2=C(C#N)C(c3ccco3)C3=C(CCCC3=O)N2)cc1 (centres undefined)
inactive: activity change, negative = inhibition [1] -12.8% | activity change, negative = inhibition [2] -17.6% | activity, negative = inhibition [3] -16.5% | Potency [4] > 20.6 µM

Cn1c(OCc2cccnc2)nc2c1c(=O)n(Cc1ccc(Cl)cc1)c(=O)n2C
inactive: activity change, negative = inhibition [1] -16.3% | activity change, negative = inhibition [2] 22% | activity, negative = inhibition [3] -15.9% | Potency [4] > 20.6 µM

CC(C(=O)N(C)C)N(C#N)c1nc(N(C)C)nc(N(C)C)n1 (centres undefined)
inactive: activity change, negative = inhibition [1] 1.24% | activity change, negative = inhibition [2] 2.25% | activity, negative = inhibition [3] -6.97% | Potency [4] > 20.6 µM

CCCC(=O)Nn1cnc2c(c1=O)C1(CCCC1)Cc1ccccc1-2
inactive: activity change, negative = inhibition [1] -5.55% | activity change, negative = inhibition [2] -0.237% | activity, negative = inhibition [3] -0.176% | Potency [4] > 20.6 µM

CCOC(=O)N1CCN(C2OC(=O)c3ccccc32)CC1 (centres undefined)
inactive: activity change, negative = inhibition [1] 0.827% | activity change, negative = inhibition [2] 27.2% | activity, negative = inhibition [3] 25.6% | Potency [4] > 20.6 µM

CCC(NC(=O)Nc1ccc(O)cc1)(C(F)(F)F)C(F)(F)F
inactive: activity change, negative = inhibition [1] -8.11% | activity change, negative = inhibition [2] 8.99% | activity, negative = inhibition [3] -7.48% | Potency [4] > 20.6 µM

COc1ccc(OC)c(C2/C(=C(\O)c3ccc(OC)c(Cl)c3)C(=O)C(=O)N2CCN(C)C)c1 (centres undefined)
inactive: activity change, negative = inhibition [1] 10.2% | activity change, negative = inhibition [2] 2.23% | activity, negative = inhibition [3] -6.77% | Potency [4] > 20.6 µM

c1ccc2c(c1)[nH]c1c(N3CCN(C4CCCCC4)CC3)ncnc12
inactive: activity change, negative = inhibition [1] 2.02% | activity change, negative = inhibition [2] -22.7% | activity, negative = inhibition [3] 0.857% | Potency [4] > 20.6 µM

N#Cc1ccc(-c2cccnc2)nc1SCC(=O)Nc1sc2c(c1C#N)CCC2
inactive: activity change, negative = inhibition [1] -1.23% | activity change, negative = inhibition [2] -7.12% | activity, negative = inhibition [3] -7.78% | Potency [4] > 20.6 µM

Cc1nnc(SCc2nc3ccccc3[nH]2)s1
inactive: activity change, negative = inhibition [1] 1.21% | activity change, negative = inhibition [2] 8.95% | activity, negative = inhibition [3] 4.08% | Potency [4] > 20.6 µM

Cn1ncc(N=Cc2c(O)ccc3ccccc23)c1C(=O)N1CCOCC1
inactive: activity change, negative = inhibition [1] 1.1% | activity change, negative = inhibition [2] -28.4% | activity, negative = inhibition [3] -16.5% | Potency [4] > 20.6 µM

O=c1cc(O)nc2n1CCCS2
inactive: activity change, negative = inhibition [1] 5% | activity change, negative = inhibition [2] -0.525% | activity, negative = inhibition [3] -1.13% | Potency [4] > 20.6 µM

Cn1c(OCc2cccnc2)nc2c1c(=O)n(Cc1ccccc1)c(=O)n2C
inactive: activity change, negative = inhibition [1] -12.1% | activity change, negative = inhibition [2] -1.28% | activity, negative = inhibition [3] 4.58% | Potency [4] > 20.6 µM

N=c1ncn(CC(O)CN2CCOCC2)c2nc(N3CCOCC3)[nH]c12 (centres undefined)
inactive: activity change, negative = inhibition [1] 6.34% | activity change, negative = inhibition [2] -3.22% | activity, negative = inhibition [3] 13.6% | Potency [4] > 20.6 µM

O=C(CN1CCc2[nH]c3ccccc3c2C1)N1CCCCC1
inactive: activity change, negative = inhibition [1] -7.36% | activity change, negative = inhibition [2] -20.1% | activity, negative = inhibition [3] 4.96% | Potency [4] > 20.6 µM

Cc1nnc(SCC(=O)N2CCOCC2)c2ccccc12
inactive: activity change, negative = inhibition [1] -1.59% | activity change, negative = inhibition [2] 3.16% | activity, negative = inhibition [3] 2.48% | Potency [4] > 20.6 µM
